“And” between values parts separate entries of the source, which are not always exact repeats. Identical values can stand only once. This is part of a sample that, as a whole, favours compounds with a hit. Of some 83,000 tested, about 20% had one in any assay.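 Single-concentration screen, 48 h exposure, 96-well plates. Endpoint: percent growth. Below 10 = active.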 A structure can be active in one record and inactive in another. The source made the active and inactive calls.
Columns and labels:
Test in all cases: NCI-60 one-dose screen, 48 h (100 = growth as untreated, 0 = no growth, -100 = all killed)
T-47D breast = conditions: 10 µM
BT-549 breast = conditions: 10 µM
MDA-MB-435 melanoma = conditions: 10 µM
SW-620 colon = conditions: 10 µM
MCF7 breast = test system: MCF7 breast
HCT-116 colon = conditions: 10 µM
HCC-2998 colon = conditions: 10 µM
KM12 colon = conditions: 10 µM

Measured: growth

CC1=CC(=C(c2ccc(N)cc2)c2ccc(N)cc2)C=CC1=N
3.11% (active) and 11.3% (inactive): T-47D breast
active: KM12 colon 0.202% and 9.48%
inactive: MDA-MB-435 melanoma 13.6% and 24% | SW-620 colon 17.2% and 39.1% | HCT-116 colon 14% and 11.5% | HCC-2998 colon 21.1% and 48.1%
9.83% (active) and 19.6% (inactive): MCF7 breast; 10 µM
5.57% (active) and 81.8% (inactive): BT-549 breast

COc1ccc(C(=O)C(CN(C)C)CN(C)C)cc1
active: T-47D breast 9.04% | SW-620 colon -80.5% | HCT-116 colon 4.91%
inactive: BT-549 breast 112% | MDA-MB-435 melanoma 36.8% | MCF7 breast; 10 µM 14.3% | HCC-2998 colon 109% | KM12 colon 108%

O=[N+]([O-])c1cc[n+]([O-])cc1
inactive: T-47D breast 120% | BT-549 breast 92.4% | MDA-MB-435 melanoma 112% | SW-620 colon 99.3% | MCF7 breast; 10 µM 97.6% | HCT-116 colon 107% | HCC-2998 colon 97% | KM12 colon 104%

C=C1C(=O)OC2CC1C(OC(C)=O)C/C(C)=C/CC/C(C)=C\CCC2(C)O (stereo not given)
active: T-47D breast 4.13% | BT-549 breast -83.9% | SW-620 colon 1.39% | MCF7 breast; 100 µM -90.9% | HCT-116 colon -64.7% | HCC-2998 colon -51.2%
inactive: MDA-MB-435 melanoma 18.6% | MCF7 breast; 10 µM 10.6% | KM12 colon 23.2%

COc1cc([C@@H]2c3cc4c(cc3[C@@H](Nc3ccc(NC(=O)c5cc([N+](=O)[O-])cn5C)cc3)[C@H]3COC(=O)[C@H]23)OCO4)cc(OC)c1O
active: MCF7 breast; 100 µM 5.63%

Cc1cc(N(CCOS(C)(=O)=O)CCOS(C)(=O)=O)ccc1C=Nc1ccc(-c2nc(Cc3ccccc3)sc2C)cc1
active: HCC-2998 colon -28.3%
inactive: T-47D breast 20.5% | BT-549 breast 52.8% | MDA-MB-435 melanoma 63.2% | SW-620 colon 61.6% | MCF7 breast; 10 µM 36.8% | HCT-116 colon 63.4% | KM12 colon 68.7%

Cc1ccc(Sc2ccccc2N)cc1
inactive: T-47D breast 99.8% | BT-549 breast 89.8% | MDA-MB-435 melanoma 120% | SW-620 colon 58.3% | MCF7 breast; 10 µM 53.7% | HCT-116 colon 55.8% | HCC-2998 colon 132% | KM12 colon 102%

CN(C)CCOC1(Cc2ccc(Cl)cc2Cl)CCC(C(C)(C)C)CC1 (stereo not given)
11% (inactive) and -57.6% (active): MDA-MB-435 melanoma
13.2% (inactive) and -81.3% (active): HCT-116 colon
20.2% (inactive) and -46.6% (active): KM12 colon
inactive: BT-549 breast 58.8% and 24%
active: T-47D breast -21.2% and -41.1% | SW-620 colon -51.8% and -57.6% | MCF7 breast; 10 µM -46.4% and -87.7% | HCC-2998 colon -92.9% and -95.5%

C#CCN(Cc1ccc2nc(N)[nH]c(=O)c2c1)c1ccc(C(=O)NC(CCC(=O)O)C(=O)O)cc1 (stereo not given)
inactive: BT-549 breast 76.9% | MDA-MB-435 melanoma 90.7% | SW-620 colon 61.8% | MCF7 breast; 10 µM 22.4% | HCT-116 colon 45.7% | HCC-2998 colon 31.6% | KM12 colon 70.2%
